CYP2C9 activ = CYP2C9 (human) activation | 96,000 compounds, 1.4% hits | activation factor at 5 µM | recombinant CYP2C9, luciferin-H conversion, luminescence; hits give high values; factor 1 = untreated enzyme, 0 = blocked;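 active = activation factor of 2 or more for CYP2C9 at a 5 µM dose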;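 note: 0 = sulfaphenazole-blocked wells and 1 = vehicle-only wells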
CYP2C19 inh = blocks human cytochrome P450 2C19; AID 778; CYP2C19 Supersomes, luciferin-H EGE luminescence, 30 min; inhibition, % at 5 µM; 96,000 compounds, 21% hits; P33261;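 active = CYP2C19 inhibition above a set limit at 5 µM in the primary screen, cut at about 50% in these data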;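 note: plate controls were negative control wells for no effect and 2.5 mM tranylcypromine positive control for full effect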
Target sequence (P33261 whole entry, looked up): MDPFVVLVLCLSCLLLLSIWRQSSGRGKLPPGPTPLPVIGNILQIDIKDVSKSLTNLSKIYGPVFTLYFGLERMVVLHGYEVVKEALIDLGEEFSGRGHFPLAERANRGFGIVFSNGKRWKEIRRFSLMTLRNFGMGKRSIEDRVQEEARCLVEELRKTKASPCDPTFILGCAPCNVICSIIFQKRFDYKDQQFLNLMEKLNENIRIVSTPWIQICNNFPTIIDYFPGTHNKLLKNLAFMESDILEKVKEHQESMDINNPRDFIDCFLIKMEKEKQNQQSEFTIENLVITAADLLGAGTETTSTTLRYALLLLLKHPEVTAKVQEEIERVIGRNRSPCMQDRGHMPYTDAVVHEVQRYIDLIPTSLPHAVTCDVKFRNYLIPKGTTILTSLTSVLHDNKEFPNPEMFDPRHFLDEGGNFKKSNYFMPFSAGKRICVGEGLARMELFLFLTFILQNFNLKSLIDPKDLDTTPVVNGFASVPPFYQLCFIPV
Cav3 T inh = blocks human Cav3.2 T-type calcium channel. Cav3.2-expressing cells, Fluo-4 calcium fluorescence FDSS; hits give low values. 100,000 compounds, 4% hits. B-score at 10 µM. O95180;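 active = single-dose well whose peak fluorescence ratio is a statistical outlier from its plate by either plate-standardised score or position-corrected B-score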
CYP2C19 act = increases human CYP2C19 enzyme activity | P33261 | recombinant CYP2C19, luciferin-H EGE luminescence; hits give high values; 0 = fully inhibited enzyme, 1 = untreated enzyme | activation factor at 5 µM | 96,000 tested, under 10 active | AID 1025;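 active = activation factor of at least 2 at 5 µM in the primary screen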;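 note: 0 = wells with 2.5 mM tranylcypromine and 1 = vehicle-only wells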
CYP2C9 inh = blocks human cytochrome P450 2C9; CYP2C9 Supersomes, luciferin-H conversion, luminescence; inhibition, % at 5 µM; 96,000 compounds, 20% hits; AID 777;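 active = blocking of liver enzyme CYP2C9 beyond about 50% at 5 µM, limit read from the data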
* marks the source's active call; other numbers are inactive results; . = no result shown; ! = repeats disagree. Shown are actives, neighbours in structure and some others; about 27% of the full set was active somewhere.

SMILES	CYP2C9 activ	CYP2C19 inh	Cav3 T inh	CYP2C19 act	CYP2C9 inh
CN(C)S(=O)(=O)c1ccc(NC(=O)c2ccc(Br)o2)cc1	0.6	54*	0.026	0.5	43
O=C(c1ccccc1)N1CCN(C2c3cccc4cccc(c34)C2NS(=O)(=O)c2ccccc2)CC1 (configuration not stated)	0.3	52*	-3.2	0.5	75*
Cc1ccc(-c2nn(C)c(=O)c3ccccc23)cc1CNC(=O)Cn1nc(-c2ccccc2)c2ccccc2c1=O	0.9	9	.	0.9	14
COC(=O)C1=C(C)OC(N)=C(C#N)C1c1ccccc1F (configuration not stated)	0.8	64*	2.5	0.4	16
CCCc1[nH]c(=O)c(C#N)c2c1COC(C)(C)C2	0.8	66*	0.061	0.3	20
Cn1c(=O)c([N+](=O)[O-])c(NCc2ccccc2)c2ccccc21	1.1	-5	0.028	1	-6
COc1ccc(/C=N/NS(=O)(=O)c2ccccc2)cc1OS(=O)(=O)c1ccc(C)cc1	0.1	52*	-3.7	0.5	93*
COc1ccc(CNc2nc3c(c(=O)n(Cc4ccc(Cl)cc4)c(=O)n3C)n2C)cc1	0.9	14	-7.5*	0.9	13
COc1ccc(C(=O)NCCc2nnc(SCC(=O)Nc3ccccc3)n2C)cc1	0.6	12	1.1	0.9	37
CCOC(=O)CC(=O)CSc1nc2c(c(C)c1C#N)CCC2	0.8	24	.	0.8	16
O=C(COC(=O)c1ccncc1)Nc1cccc(Cl)c1	0.1	78*	-0.46	0.2	87*
CCCCC(=O)Nc1cc(OC)c(NC(=O)C2CCCCC2)cc1OC	0	71*	1.4	0.3	99*
Nc1nnc(SCc2ccccc2F)n1-c1ccccc1	1.1	75*	-0.66	0.2	-7
O=C(CCC(=O)c1cccs1)Nc1ccc(F)c(F)c1F	1	66*	0.49	0.3	-4
CCOC(=O)CC1C(=O)NCCN1C(=O)NC1CCCCC1 (configuration not stated)	0.7	-3	1.1	1	27
O=C(Nc1ccccc1)Nc1cccc(Cl)c1	1.3	30	-1.7	0.7	-30
COC(=O)c1c(NC(=O)CN2CCN(c3ccccc3)CC2)c2c(C)cccc2n1C	0.7	34	-0.28	0.7	27
Cn1c(=O)c2c(nc(Oc3ccc4ccccc4c3)n2C)n(C)c1=O	0.8	22	-0.41	0.8	19
CCOC(=O)N1CCN(c2c(N3CCN(c4cccc(C(F)(F)F)c4)CC3)c(=O)c2=O)CC1	1	0	0.89	1	-2
COc1ccc(S(=O)(=O)C(C#N)c2nc3ccccc3nc2N2CCCCC2)cc1 (configuration not stated)	0.4	57*	-4.8*	0.4	64*
O=C(OCc1nc2ccccc2c(=O)[nH]1)c1cccs1	0.4	58*	0.032	0.4	59*
O=c1[nH]c(NCCO)nc2c1C1(CCCCC1)Cc1ccccc1-2	0.9	-1	-2.8	1	6
CC(NC(=O)C1(C)CC1(Br)Br)C(C)(C)C (configuration not stated)	1	6	1.5	0.9	-3
CC1(C)CC(=O)CC(=NCC(=O)O)C1	0.8	7	-0.17	0.9	21
COc1ccc(-c2nnn(CC(=O)OC3CCCCC3)n2)cc1OC	1.1	43	-0.15	0.6	-5
SMILES	CYP2C9 activ	CYP2C19 inh	Cav3 T inh	CYP2C19 act	CYP2C9 inh
CCC(Oc1ccccc1)C(=O)N1CC(C)CC(C)C1 (configuration not stated)	0.9	51*	-0.1	0.5	12
COc1ccc(CNC(N)=O)cc1	.	.	0.57	.	.
CC1CN(c2nc3ccccc3nc2C(C#N)C(=O)NCc2ccc3c(c2)OCO3)CC(C)O1 (configuration not stated)	0.6	19	-7.9*	0.8	40
CCOC(=O)Cc1nnc(Nc2cccc(C)c2)c2ccccc12	1.1	-3	0.4	1	-7
CCOc1ccc(OCC)c(NC(=O)Nc2ccc3c(c2)N(C)C(=O)CS3)c1	0.6	58*	0.52	0.4	37
Cc1ccc2cc(C(c3nnnn3C(C)(C)C)N3CCCCCC3)c(=O)[nH]c2c1 (configuration not stated)	0.3	32	0.068	0.7	65*
O=C(O)c1ccccc1C(=O)NCc1ccccc1	1.1	25	0.74	0.8	-9
O=C(c1ccccc1C(=O)N1CCN(c2ccccc2)CC1)N1CCN(c2ccccc2)CC1	0.3	32	-0.72	0.7	70*
O=C1CSc2nc3ccccc3n21	1.3	-2	0.97	1	-30
Cc1cc(NC(=O)CCC(=O)N(c2ccccc2)C2(C(=O)NC3CCCCC3)CCCC2)no1	0.8	14	-2.8	0.9	24
Cc1cc(C(=O)CSc2nnnn2-c2ccc(O)cc2)c(C)n1Cc1ccc2c(c1)OCO2	0.7	99*	-2.3	0	25
O=C1CC(c2cccs2)c2cc3c(cc2N1)OCCO3 (configuration not stated)	0.3	68*	-0.53	0.3	71*
Cc1nnc2ccc(N3CCN(c4cccc(C(F)(F)F)c4)CC3)nn12	0.8	29	-0.28	0.7	16
O=C(Nc1ccc2c(c1)OCO2)N1CCN(C/C=C/c2ccccc2)CC1	0.9	-2	0.72	1	7
Cc1nnc(SCC(=O)NCc2ccc3c(c2)OCO3)s1	0.8	36	0.44	0.6	16
CCOC(=O)c1[nH]c(C)c(C(=O)OCC(=O)N(CC)C2CCS(=O)(=O)C2)c1C (configuration not stated)	0.7	-20	0.28	1.2	28
COc1ccc(Cc2nnc(SCc3nc4ccccc4c(=O)[nH]3)n2C)cc1	0.4	9	0.092	0.9	62*
CSc1nc2sc(-c3ccccc3)cc2c(=O)n1N	0.2	69*	.	0.3	78*
O=C(OCc1ccc(Cl)cc1Cl)c1cccnc1Cl	1	74*	-0.69	0.3	-1
CCCCN(Cc1cc2cc(OC)ccc2[nH]c1=O)C(=O)c1ccco1	0.3	74*	0.075	0.3	70*
Cc1ccc(Cn2c(C3CCCN3c3nc(-c4cc(Cl)c(N)c(Cl)c4)cs3)nc3cc(Cl)c(Cl)cc32)cc1 (configuration not stated)	.	.	0.95	.	.
CCn1c(SCC(=O)NCc2ccccc2)nc2ccccc2c1=O	0.7	44	-0.032	0.6	27
Cc1ccc(NC(=O)CCSCCC(=O)Nc2ccc(C)c(C)c2)cc1C	0.6	33	-6.8*	0.7	42
CCOC(=O)c1[nH]c(C)c(C(=O)Nc2cc(OC)ccc2OC)c1C	2*	25	.	0.7	-96
CCOC(=O)C1=C(O)/C(=C\c2ccc(CNC(=O)C(=O)Nc3ccc(C)c(C)c3)o2)N=C1C	0.2	55*	.	0.4	83*
CC(C)Cc1[nH]c(=O)c(C#N)c2c1COC(C)(C)C2	1.1	46	0.78	0.5	-10
O=C(CC1C(=O)NCCN1C(=S)Nc1ccccc1)Nc1ccc2c(c1)OCCO2 (configuration not stated)	0.4	9	0.59	0.9	59*
